# Experimental data from PubChem BioAssay.
# Calls of active or inactive are those of the source. Unless noted, how the calls were made is not given here.
# Key:
# [1] = anti-His antibody binders, primary screen, artefact control for SMM control protein annotation, biochemical, small-molecule microarray, 635 nm fluorescence (AID 1128); conditions: anti-His Alexa647 antibody binding, higher = more signal;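 further: score merges feature fluorescence with signal-to-noise for each printed compound spot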
# [2] = tested on: Human papillomavirus type 1a E7 protein (residues 1-88); experiment: HPV1a E7 small-molecule binders, primary screen, biochemical, small-molecule microarray, residues 1-88, 635 nm (AID 1129); conditions: small-molecule microarray binding, fluorescence 635 nm; higher = more signal
# [3] = target: Focal adhesion kinase 1 (Homo sapiens) (UniProt Q05397); experiment: small-molecule microarray binders of FAK, primary screen, biochemical, 635/667 nm fluorescence, BSA, DTT (AID 1130); conditions: PTK2 binding, 635 nm fluorescence, higher = more signal;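 further: composite of spot emission at 667 nm and signal to noise over triplicate slides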
# [4] = tested on: Fibrinogen (Alexa647-labelled); experiment: fibrinogen binders on compound microarrays, profiling panel, artefact control for SMM control-protein annotation, biochemical, small-molecule microarray, 635/667 nm fluorescence (AID 1131); conditions: fibrinogen-A647 binding fluorescence, higher = more signal;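 further: z-score merges 667 nm fluorescence with per-spot signal-to-noise over triplicate slides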
# [5] = target: Follistatin (Homo sapiens) (UniProt P19883); experiment: follistatin binders on small-molecule microarrays, primary screen, biochemical, small-molecule microarray, 635/667 nm fluorescence (AID 1132); conditions: FST binding, 635 nm fluorescence, higher = more signal
# [6] = target: Fibroblast growth factor 2 (Homo sapiens) (UniProt P09038); experiment: FGF2 binders on small-molecule microarrays, primary screen, biochemical, small-molecule microarray, 635/667 nm fluorescence (AID 1133); conditions: small-molecule microarray binding, FGF2, fluorescence 635/667; higher = more signal
# [7] = mitochondrial membrane potential change in A549 cells, profiling panel, cell-based, JC-1 fluorescence, basal, 24 h, 100 nL (AID 1138); conditions: higher = more signal;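 further: A549 lung adenocarcinoma cells under basal conditions with no added stimulus; test concentration not given here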
# Lefty1 = Lefty1 binders on small-molecule microarrays, primary screen, biochemical, small-molecule microarray, 635/667 nm fluorescence (AID 1139); conditions: small-molecule microarray binding, fluorescence 635/667; higher = more signal
# [8] = tested on: wheat germ agglutinin (Triticum aestivum), Alexa647-labelled; experiment: wheat germ agglutinin binders on compound microarrays, profiling panel, artefact control for SMM control-protein annotation, biochemical, small-molecule microarray, 635/667 nm fluorescence (AID 1140); conditions: WGA-A647 binding, 635 nm fluorescence, higher = more signal;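 further: score merges 667 nm feature emission with signal to noise over triplicate slides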
# [9] = target: Luciferin 4-monooxygenase (Photinus pyralis) (UniProt P08659); experiment: firefly luciferase enzyme inhibitors, primary screen, biochemical, luminescence, purified enzyme, 2006 set (AID 1141); conditions: SteadyGlo luminescence, 30 min, higher = more signal, called active from +8 up or from −8 down;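 further: cell-free assay with purified firefly luciferase at 100 ng per well in PBS; test concentration not given here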
# [10] = tested on: Wnt5a (protein binding on small-molecule microarray); experiment: Wnt5a binders on small-molecule microarray, primary screen, biophysical, 635/667 nm fluorescence (AID 1142); conditions: 635 nm fluorescence, higher = more signal;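 further: fluorescence read at 667 nm with signal to noise per printed feature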
# [11] = cell viability in Huh7 cells, primary screen, cytotoxicity control for HCV replication inhibitor project, CellTiter-Glo luminescence, basal, 48 h (AID 1143); conditions: Huh7 HCV replicon, higher = more signal, called active from +8 up or from −8 down;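 further: Huh7 hepatoma cells carrying a hepatitis C replication reporter with no stimulus; test concentration not given here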
# [12] = P. aeruginosa biofilm formation inhibitors, primary screen, PAO1 strain, BacTiter-Glo luminescence, LB-PBS (AID 1144); conditions: 12 h, higher = more signal
# [13] = CREB reporter modulators without forskolin, primary screen, cell-based, PC12, CRE-LacZ reporter, unstimulated (AID 1145); conditions: no forskolin, luminescence, 4.5 h, higher = more signal, called active from +8 up or from −8 down
# [14] = CREB reporter modulators under forskolin, primary screen, cell-based, PC12, CRE-LacZ reporter, forskolin-stimulated (AID 1146); conditions: luminescence, 4.5 h, higher = more signal, called active from +8 up or from −8 down;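 further: PC12 cells with 6xCRE LacZ reporter stimulated by forskolin 10 µM; beta-galactosidase reporter signal reflecting CREB driven transcription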
# [15] = target: Streptavidin (Streptomyces avidinii) (UniProt P22629); experiment: streptavidin binders on small-molecule microarray, primary screen, artefact control for SMM compound annotation, biophysical, 635/667 nm fluorescence (AID 1147); conditions: streptavidin binding, higher = more signal;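 further: signal reflects streptavidin binding to arrayed compounds as a control protein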
# [16] = small-molecule binders of probe aInhba, primary screen, biochemical, small-molecule microarray, 635/667 nm fluorescence (AID 1148); conditions: higher = more signal;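 further: score merges 667nm spot fluorescence with signal-to-noise for antibody binding to printed compounds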
# Torsin-1A (Homo sapiens) [17] = target: Torsin-1A (Homo sapiens) (UniProt O14656); experiment: torsin A binders from cell lysate, primary screen, small-molecule microarray, wild-type, 635/667 nm (AID 1149); conditions: COS7 hTOR1A-WT lysate, 635 nm fluorescence, higher = more signal
# Torsin-1A (Homo sapiens) [18] = target: Torsin-1A (Homo sapiens) (UniProt O14656); experiment: small-molecule binders of mutant TOR1A in lysate, primary screen, cell lysate, small-molecule microarray, COS7 lysate, 635/667 nm fluorescence (AID 1150); conditions: COS7 hTOR1A mutant lysate, 635 nm fluorescence, higher = more signal;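 further: score pools 667 nm emission and signal to noise measuring lysate protein binding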
# [19] = tested on: Sonic hedgehog protein (Shh); experiment: small-molecule binders of Shh protein, primary screen, biochemical, small-molecule microarray, 635/667 nm fluorescence (AID 1151); conditions: small-molecule microarray binding, 635 nm fluorescence; higher = more signal;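 further: Shh protein binding to compounds spotted on small-molecule microarray slides; score combines spot fluorescence intensity with signal-to-noise across triplicate slides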
# Chain of Torsin-1A (Homo sapiens) (O14656 whole entry, looked up): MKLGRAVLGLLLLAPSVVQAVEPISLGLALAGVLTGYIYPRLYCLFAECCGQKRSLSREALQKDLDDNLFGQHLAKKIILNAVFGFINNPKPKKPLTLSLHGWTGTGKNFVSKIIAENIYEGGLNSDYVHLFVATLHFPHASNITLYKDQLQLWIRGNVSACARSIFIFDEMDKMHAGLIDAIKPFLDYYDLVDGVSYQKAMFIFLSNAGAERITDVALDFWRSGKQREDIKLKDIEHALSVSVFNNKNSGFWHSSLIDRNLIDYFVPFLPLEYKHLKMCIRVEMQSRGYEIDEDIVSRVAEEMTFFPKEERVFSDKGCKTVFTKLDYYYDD
# Chain of Fibroblast growth factor 2 (Homo sapiens) (P09038 whole entry, looked up): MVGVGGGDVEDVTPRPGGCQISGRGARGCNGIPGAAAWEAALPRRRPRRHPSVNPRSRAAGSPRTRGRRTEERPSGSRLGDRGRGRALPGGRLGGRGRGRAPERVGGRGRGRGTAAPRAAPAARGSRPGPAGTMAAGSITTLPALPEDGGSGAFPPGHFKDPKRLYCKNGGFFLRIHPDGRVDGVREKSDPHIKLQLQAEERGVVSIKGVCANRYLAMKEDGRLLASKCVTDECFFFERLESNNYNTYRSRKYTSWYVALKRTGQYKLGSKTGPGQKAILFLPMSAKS
# Chain of Luciferin 4-monooxygenase (Photinus pyralis) (P08659 whole entry, looked up): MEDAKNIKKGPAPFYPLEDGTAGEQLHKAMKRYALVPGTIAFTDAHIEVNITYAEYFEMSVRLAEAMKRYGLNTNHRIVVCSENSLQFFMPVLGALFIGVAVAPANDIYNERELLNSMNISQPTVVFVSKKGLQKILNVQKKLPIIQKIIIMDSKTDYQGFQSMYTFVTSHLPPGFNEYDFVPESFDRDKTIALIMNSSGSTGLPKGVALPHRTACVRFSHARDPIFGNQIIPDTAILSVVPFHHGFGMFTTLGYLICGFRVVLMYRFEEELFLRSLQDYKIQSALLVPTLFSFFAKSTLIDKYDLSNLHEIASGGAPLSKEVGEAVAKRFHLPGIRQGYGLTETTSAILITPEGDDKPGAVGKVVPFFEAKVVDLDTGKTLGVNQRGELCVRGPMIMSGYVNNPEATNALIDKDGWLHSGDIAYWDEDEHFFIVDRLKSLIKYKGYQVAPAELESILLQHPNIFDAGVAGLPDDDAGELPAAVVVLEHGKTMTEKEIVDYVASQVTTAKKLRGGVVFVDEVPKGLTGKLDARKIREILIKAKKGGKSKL
# Chain of Streptavidin (Streptomyces avidinii) (P22629 whole entry, looked up): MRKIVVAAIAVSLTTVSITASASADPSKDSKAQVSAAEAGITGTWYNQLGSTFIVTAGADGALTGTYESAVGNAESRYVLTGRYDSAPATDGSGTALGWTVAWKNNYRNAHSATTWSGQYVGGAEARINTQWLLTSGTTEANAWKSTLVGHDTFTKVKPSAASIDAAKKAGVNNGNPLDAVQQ
# Chain of Follistatin (Homo sapiens) (P19883 whole entry, looked up): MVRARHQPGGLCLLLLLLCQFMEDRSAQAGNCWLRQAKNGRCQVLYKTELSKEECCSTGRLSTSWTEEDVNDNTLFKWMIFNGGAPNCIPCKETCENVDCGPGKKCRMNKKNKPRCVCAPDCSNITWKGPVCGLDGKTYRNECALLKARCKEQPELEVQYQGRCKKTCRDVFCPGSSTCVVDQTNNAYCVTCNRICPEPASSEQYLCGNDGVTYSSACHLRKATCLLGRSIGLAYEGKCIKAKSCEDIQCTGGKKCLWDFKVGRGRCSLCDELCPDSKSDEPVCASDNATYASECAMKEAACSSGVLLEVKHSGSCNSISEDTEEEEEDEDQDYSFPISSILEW
# Chain of Focal adhesion kinase 1 (Homo sapiens) (Q05397 whole entry, looked up): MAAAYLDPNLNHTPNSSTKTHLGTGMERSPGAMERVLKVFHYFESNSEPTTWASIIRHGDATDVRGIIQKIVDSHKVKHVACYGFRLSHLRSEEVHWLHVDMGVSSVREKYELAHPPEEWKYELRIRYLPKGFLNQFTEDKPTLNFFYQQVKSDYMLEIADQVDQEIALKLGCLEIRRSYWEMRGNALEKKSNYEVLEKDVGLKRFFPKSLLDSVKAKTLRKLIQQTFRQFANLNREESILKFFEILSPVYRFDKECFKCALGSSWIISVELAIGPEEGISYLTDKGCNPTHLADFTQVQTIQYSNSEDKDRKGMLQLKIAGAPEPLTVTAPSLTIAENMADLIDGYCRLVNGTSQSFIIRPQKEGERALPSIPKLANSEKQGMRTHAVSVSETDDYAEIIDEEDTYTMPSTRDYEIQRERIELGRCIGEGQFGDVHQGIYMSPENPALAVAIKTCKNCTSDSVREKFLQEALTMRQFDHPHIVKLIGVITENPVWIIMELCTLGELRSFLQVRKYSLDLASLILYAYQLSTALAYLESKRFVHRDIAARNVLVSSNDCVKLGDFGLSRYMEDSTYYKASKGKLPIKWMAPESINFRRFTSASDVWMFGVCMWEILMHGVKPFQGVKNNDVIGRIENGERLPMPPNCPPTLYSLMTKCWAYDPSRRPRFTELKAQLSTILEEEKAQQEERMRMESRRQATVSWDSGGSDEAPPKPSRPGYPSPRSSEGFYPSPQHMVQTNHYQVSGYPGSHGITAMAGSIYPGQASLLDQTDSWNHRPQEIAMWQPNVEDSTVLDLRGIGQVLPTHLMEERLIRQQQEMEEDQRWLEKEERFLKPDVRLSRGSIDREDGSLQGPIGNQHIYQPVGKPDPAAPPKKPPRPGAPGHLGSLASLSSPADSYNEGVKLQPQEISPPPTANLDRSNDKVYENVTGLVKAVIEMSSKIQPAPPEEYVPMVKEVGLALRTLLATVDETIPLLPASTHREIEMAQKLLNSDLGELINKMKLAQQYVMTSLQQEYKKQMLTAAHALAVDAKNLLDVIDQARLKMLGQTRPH
SMILES,composite z-score [1],composite z-score [2],composite z-score [3],composite z-score [4],composite z-score [5],composite z-score [6],z-score [7],composite z-score (Lefty1),composite z-score [8],z-score [9],composite z-score [10],z-score [11],z-score [12],z-score [13],z-score [14],composite z-score [15],composite z-score [16],composite z-score (Torsin-1A (Homo sapiens) [17]),composite z-score (Torsin-1A (Homo sapiens) [18]),composite z-score [19]
C[N+](C)(C)CCCCCCNC(=O)[C@H]1C[C@H]2C(=O)N3CCC[C@H]3C(=O)N2[C@H]1c1cccc(OCCO)c1,1.38,0.874,0.141,0.242,1.3,1.35,-1.05,1.64,-0.0285,0.126 (inactive),0.544,-0.0803 (inactive),0.236 (inactive),-0.532 (inactive),-0.583 (inactive),-0.278,-0.0112,1.98,1.71,2.15
O=C1OCCC=C[C@H]2OC34C=CCN(Cn5nnc6ccccc65)C(=O)[C@H]3N(CCCCCO)C(=O)[C@@H]4C12 (stereo not given in full),2.73,-0.476,0.0209,-2.02,-0.862,-0.346,0.427,-0.559,-0.807,-0.245 (inactive),-0.355,0.399 (inactive),-1.04 (inactive),0.0564 (inactive),0.804 (inactive),-0.686,-0.0762,0.97,1.15,0.0364
C=CCC(OC(C)=O)[C@@H]1[C@@H](N(Cc2ccc(-c3cccc(C(F)(F)F)c3)o2)C(=O)c2cccc3ccccc23)c2cc(OCCCO)ccc2N1C(=O)c1ccc(-c2ccccc2)cc1 (stereo not given in full),0.955,-0.661,-0.438,-0.739,0.999,0.598,-0.328,0.641,-0.643,0.23 (inactive),0.0391,-1.63 (inactive),0.595 (inactive),-0.272 (inactive),-0.262 (inactive),0.0133,-0.0112,0.1,-0.138,1.06
C[C@]12C(=O)N(CCCO)[C@@H]3C(=O)N(c4ccc(Cl)cc4)CC=CC31O[C@@H]1/C=C\CCCOC(=O)C12 (stereo not given in full),2.25,-0.549,0.438,-2.51,-0.804,-1.72,0.202,-0.68,1.13,-0.299 (inactive),-0.408,0.231 (inactive),0.993 (inactive),-0.212 (inactive),-0.221 (inactive),-1.19,-0.218,-1.88,-1.13,0.399
COc1ccc([Si](C)(C)[C@@H]2[C@@H](CCO)O[C@]3(C(=O)N(Cc4ccccc4)c4ccc(N5C(=O)COc6ccccc65)cc43)[C@H]2C)cc1,0.807,1.13,0.294,0.191,0.197,-0.177,-0.081,0.351,0.622,0.806 (inactive),0.0063,-6.38 (inactive),-0.617 (inactive),-0.636 (inactive),0.0638 (inactive),0.104,-0.0832,-0.0843,-0.309,0.693
